About 83,000 compounds went through this panel and 20% of them were active in at least one assay; those are over-represented in the sample as a whole.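 How to read the values: 0–100, growth inhibition (40 = 60% inhibited); 0, no net growth; -100 to 0, cell death (-40 = 40% of starting cells died; -100 = all dead).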 Unmarked numbers belong to inactive results. The source made the active and inactive calls. The calls were made as follows: active = growth percent below 10; inactive = the rest.

The test system of this experiment is MDA-MB-468 breast. The experiment can be described thus: NCI-60 one-dose screen, 48 h (100 = growth as untreated, 0 = no growth, -100 = all killed). Conditions: 10 µM unless noted.
Take `c1ccc(-c2nn(-c3ccccc3)[n+](-c3ccccc3-c3ccccc3)n2)cc1`: the growth is -38.6% (active). To `COc1cnc2c(c1)C(=O)c1c-2n(CCCNCCN2CCOCC2)c(=O)c2cc([N+](=O)[O-])ccc12` belongs -27% (active). To `C#CC#CC#CC#CC#CC#CC#CC#CCC1OCC(COC(=O)O[C@@H](C(=O)O[C@H]2C[C@@]3(O)[C@@H](OC(=O)c4ccccc4)[C@@H]4[C@]5(OC(C)=O)CO[C@@H]5C[C@H](O)[C@@]4(C)C(=O)[C@H](OC(C)=O)C(=C2C)C3(C)C)[C@@H](NC(=O)c2ccccc2)c2ccccc2)O1` (some centres undefined) belongs -22.4% (active). To `CS(=O)(=O)c1ccc(-c2nc3ccccn3c2/C=N/Nc2nc(-c3ccc(Cl)cc3)cs2)cc1` belongs 94.2%.

Source of the values: PubChem BioAssay (NCI).
